Compound activity as filed in PubChem BioAssay.
This excerpt belongs to a sample that is enriched for hits.
Algae TAG accum = increases triacylglycerol in Chlamydomonas reinhardtii; Chlamydomonas reinhardtii TAG, Nile Red fluorescence, 72 h; calls only at 10 µM (by protocol); 0.84% of 44,000 active; AID 1159537; call rule not given here;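 further: hits raise Nile Red signal meaning more stored TAG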
Starred values were filed as active, the others as inactive; i = inactive; + = active, no number.

SMILES	Algae TAG accum
COc1cccc(C(=O)N2CCN(Cc3ccc([N+](=O)[O-])cc3)CC2)c1	i
COc1ccc(OC)c(NS(=O)(=O)c2ccc(OC)c(OC)c2)c1	i
O=C(Nc1ccc(-c2nc3ccccc3o2)c(O)c1)c1ccc(F)cc1	i
CCC(C)c1ccccc1OCCCN1CCOCC1 (stereo not given)	+
CCOC(=O)Nc1ccc(Cl)cc1[N+](=O)[O-]	i
O=C1C(=O)N(c2ncccn2)C(c2ccc(Cl)cc2)C1=C(O)c1ccc(F)cc1 (stereo not given)	i
Brc1ccc(-c2nc3ccccc3[nH]2)o1	i
CC(C)c1ccc(C(=O)Nc2ccccc2C(N)=O)cc1	i
Fc1ccc(N2CCN(Cc3ccsc3)CC2)cc1	+
COc1ccccc1NC(=O)Nc1nnc(COc2ccc([N+](=O)[O-])cc2)s1	i
O=C(NCc1cccnc1)c1cccc(I)c1	i
CN1CCN(CCCCOc2ccc(C(=O)c3ccccc3)cc2)CC1	i
C=CCn1c(SCC(=O)O)nnc1-c1ccccc1	i
COc1ccc(CC(=O)Nc2ccc(Nc3ccccc3)cc2)cc1OC	i
OC(COc1ccccc1Br)CN1CCCCC1 (stereo not given)	+
Cc1sc(NC(=O)c2cccs2)c(C(=O)O)c1C	+
CC(NC(=O)c1ccccc1Br)C1CC2CCC1C2 (stereo not given)	i
Cc1c(C(=O)Nc2ccccc2C(=O)NCc2ccccc2)cccc1[N+](=O)[O-]	+
Cc1ccc(OCC(O)CN2CCCCC2)c(C)c1 (stereo not given)	i
COc1ccc(S(=O)(=O)N2CCc3ccccc3C2)cc1C	i
O=C(c1ccc(F)cc1)N1CCCCCC1	i
O=[N+]([O-])c1ccc(S(=O)(=O)N2CCN(Cc3cc(Br)ccc3O)CC2)cc1	i
COc1cc(CNC2CCC(C)C2)cc(OC)c1 (stereo not given)	i
COc1ccccc1N1CCN(C2CCC(C)CC2)CC1 (stereo not given)	i
CC(C(=O)Nc1ccc(Cl)c(Cl)c1)N1C(=O)c2ccccc2C1=O (stereo not given)	i
SMILES	Algae TAG accum
Cc1ccc(S(=O)(=O)c2ccc(-c3ccc([N+](=O)[O-])cc3)cc2)cc1	+
Cc1nn(-c2ccccc2)c(N)c1N	i
CC(C)Oc1ccc(C(=O)Nc2ccccc2C(N)=O)cc1	i
NC(=O)c1c(NC(=O)c2cccs2)sc2c1CCCC2	i
Brc1cccc(OCCN2CCOCC2)c1	i
CCc1ccc(CN2CCC(N3CCN(c4ccccc4OC)CC3)CC2)cc1	i
C=CCc1cc(OC)ccc1OCCOCCN1CCN(C)CC1	i
CCOc1ccc(C(=O)Nc2cccc([N+](=O)[O-])c2)cc1Cl	i
COc1cccc(N2C(=O)CC(N3CCN(c4ccccc4)CC3)C2=O)c1 (stereo not given)	i
CCOc1cc(C=O)cc(Br)c1OCc1cccc([N+](=O)[O-])c1	i
CCc1ccc(N2CC(C(=O)Nc3ccc(C(C)=O)cc3)CC2=O)cc1 (stereo not given)	i
Cc1ccc(S(=O)(=O)NCCCN2CCOCC2)cc1	i
O=C(CCN1CCOCC1)NC12CC3CC(CC(C3)C1)C2	i
C=CCn1c(SCC(=O)NCCc2ccccc2)nnc1-c1ccc(Cl)cc1Cl	+
Cc1ccc2nc(SCc3ccccc3)c(C=O)c(=O)n2c1	+
COc1ccc(CN2CCN(Cc3ccc(OC)c(OC)c3)CC2)cc1	i
O=C(Nc1ccccc1C(=O)NC(Cc1ccccc1)C(=O)N1CCOCC1)c1ccco1 (stereo not given)	i
Cc1cccc(-c2noc(COc3ccc(Br)cc3)n2)c1	+
Cc1ccccc1C(=O)Nc1ccccc1C(=O)NCc1ccccc1	i
CC(=O)c1ccc(N2CCN(Cc3ccncc3)CC2)cc1	i
Cc1ccc(CNC(=O)c2ccccc2F)cc1	i
O=C(Nc1ccccc1C(=O)NCc1ccccc1)c1ccc(F)cc1	+
O=C(Nc1cccnc1)c1ccc(-c2ccc(Cl)cc2)o1	i
Cc1ccc(S(=O)(=O)c2ccc(C)cc2)cc1	i
Clc1cc(Br)ccc1OCCCCN1CCCC1	i
SMILES	Algae TAG accum
CN1CCN(CCCOc2ccc(OCc3ccccc3)cc2)CC1	i
Cc1c(NC(=O)COc2ccc(Br)cc2)cccc1[N+](=O)[O-]	+
COc1ccc(OC)c(N/C=C(/C#N)c2nc(-c3ccc(F)cc3)cs2)c1	i
O=[N+]([O-])c1ccccc1-c1ccc(CN2CCCCCC2)o1	i
O=[N+]([O-])c1ccc(O)c(CN2CCOCC2)c1	i
O=C(NCC1COc2ccccc2O1)C(=O)Nc1ccccn1 (stereo not given)	i
COc1cc(CN2CCN(c3cccc(Cl)c3)CC2)cc(OC)c1O	i
c1cc2c(cc1CNC1CCCC1)OCO2	+
c1ccc(N2CCN(Cc3ccsc3)CC2)nc1	i
O=S(=O)(c1ccc(F)cc1)N1CCCC1	i
CN1C(=O)c2ccc(NC3=NS(=O)(=O)c4ccccc43)cc2C1=O	i
Fc1ccccc1CSc1nnc(-c2ccncc2)n1-c1ccccc1	i
CC1CCCN(C2CCN(S(=O)(=O)c3ccc(F)cc3)CC2)C1 (stereo not given)	+
O=[N+]([O-])c1ccccc1CN1CCN(CC2CC3C=CC2C3)CC1 (stereo not given)	+
COc1cccc(NC2=C(N(C)C)C(=O)c3ccccc3C2=O)c1	+
O=C(Nc1ccc2c(c1)OCO2)c1c(F)c(F)c(F)c(F)c1F	+
Cc1ccc2nc(/C(C#N)=C\c3ccco3)[nH]c2c1	i
COc1ccc(CN2CCN(Cc3ccc4c(c3)OCO4)CC2)c(OC)c1	i
CCN(CC)c1cc(C)nc(N)n1	+
COc1ccc(NC(=O)C(c2ccccc2)c2ccccc2)cc1OC	i
COc1cc(C=O)cc(Br)c1OCc1c(C)no[n+]1[O-]	i
O=[N+]([O-])c1ccc(-c2cn(C(F)F)c(SC(F)F)n2)cc1	i
Cc1ccc(NC(=O)Cc2nnc(NC(=O)Nc3ccc(F)cc3)s2)cc1	i
Fc1ccc(C2=CSC3=NCCN23)cc1	i
COc1cc(C)c(S(=O)(=O)NCCN2CCOCC2)cc1C	i
SMILES	Algae TAG accum
Cc1ccccc1OCC(O)CN1CCN(CC(O)COc2ccccc2C)CC1 (stereo not given)	i
CCOC(=O)N1CCN(CC(O)COCCC23CC4CC(CC(C4)C2)C3)CC1 (stereo not given)	i
CCOc1cc(C=O)cc(Cl)c1OCc1ccc(C(=O)O)cc1	i
O=C(Nc1nc(-c2ccc(Cl)cc2Cl)cs1)c1ccncc1	i
CCCCNc1cc(C)nc(N2CCOCC2)n1	+
COc1ccc(Cl)cc1NC(=O)C(C)(C)Oc1ccc(Cl)cc1	i
CC(=O)c1cccc(NS(=O)(=O)c2cccc(C(=O)Nc3ccc(Cl)cc3)c2)c1	i
CCC(C)N1CCN(CC2CC3C=CC2C3)CC1 (stereo not given)	i
COc1cc(C(=O)Nc2cccc(NC(=O)c3ccccc3)c2)cc(OC)c1OC	i
C=CCn1c(SCC(=O)Nc2cccc(Cl)c2Cl)nc2sc(C)cc2c1=O	i
CC(=O)c1ccc(NC(=O)c2ccc(N(Cc3ccc(Cl)cc3)S(C)(=O)=O)cc2)cc1	i
Cc1ccc(Cl)cc1N(CC(=O)Nc1ccccc1C(=O)NC(C)C)S(C)(=O)=O	i
Cc1ccc(C(=O)Nc2ccc(C)cc2[N+](=O)[O-])c(Cl)c1	i
O=C(c1ccc(I)cc1)N1CCc2ccccc2C1	i
